# Source: PubChem (National Center for Advancing Translational Sciences (NCATS))
# hERG WT inh = qHTS for Inhibitors of KCHN2 3.1: Wildtype qHTS; Voltage-gated inwardly rectifying potassium channel KCNH2 (Homo sapiens), Q12809; U2OS, BacMam KCNH2, thallium flux FluxOr; active compounds read low; activity change, % at 1.84 µM; hit rate 0.37% among 340,000; AID 720551, 2013;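 active means maximum activity change below -70%; inconclusive means maximum activity change between -70% and -50%; inactive means maximum activity change above -50%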; further: on the % scale 0 is the no-effect control and ±100 the full control effect
#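 U2OS cells were transduced with wild-type KCNH2 virus (2.03 x 10^8 / mL) for 4 h at room temperature, then cultured overnight at 37 C. Thallium flux was read with FluxOr dye. Rate constants were normalized to DMSO controls.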
# KCNH2 3.1 block = qHTS for Inhibitors of KCHN2 3.1: Mutant qHTS | U2OS KCNH2 3.1, thallium flux FluxOr; active compounds read low | AID 720553, 2013 | activity change, % (tested at about 1.8 µM) | hit rate 0.95% among 340,000;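 active means maximum activity change below -70%; inconclusive means maximum activity change from -70% to -50%; inactive means maximum activity change above -50%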;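 further: thallium influx rate constant from kinetic fluorescence after stimulation buffer; on the % scale 0 is the no-effect control and ±100 the full control effect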
#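 Steps: virus added to U2OS suspension (4 h, RT, dark); medium with 10% FBS added, cells plated, 37 C overnight; FluxOr/Red40 loading buffer 45 min RT; stimulation buffer, 2 min kinetic read; rate constant normalized.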
# MmCpn inh = Inhibitors of TCP-1 ring complex (TRiC) of Methanococcus maripaludis (MmCpn): qHTS. hit rate 0.031% among 330,000. Potency, µM (doses to about 76.9 µM), for the others: at the highest dose activity, negative = inhibition, hits mostly inhibitors. Chaperonin Mm-Cpn (Methanococcus maripaludis). purified Mm-Cpn ATPase, ADP Transcreener TR-FRET; further: potency means the concentration at half of the fitted maximal effect; on the % scale 0 is the no-effect control and ±100 the full control effect; nearly all actives have a fitted effect of over 80% in size
#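 ATPase read-out: TR-FRET ADP immunoassay (anti-ADP Eu cryptate vs ADP-d2), ex 320 nm, em 590/665 nm; signal drops as ADP forms. Enzyme 25 nM, ATP 10 uM, 30 min at 37°C after 10 min compound preincubation.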
# uPA generation = qHTS for Inhibitors of Cell Surface uPA Generation | cell surface uPA generation assay, qHTS | Potency, µM (titrated, usually from 38.3 µM), inactives show top-dose activity change, negative = inhibition, most hits filed as inhibitors | hit rate 0.31% among 330,000 | AID 540303, 2011; active means well fitted inhibition curve with a large enough effect; inconclusive means small, poorly fitted or top-dose-only effect; inactive means no such curve, though single readings can be large or run the other way; tested in mouse RAW 264.7 cells; further: potency means the concentration at half of the fitted maximal effect; on the % scale 0 is the no-effect control and ±100 the full control effect; nearly all actives have a fitted effect of over 55% in size
# p53 reactivator = qHTS assay for re-activators of p53 using a Luc reporter; hit rate 0.063% among 320,000; H1299 p53-A138V BP100-luciferase reporter, luminescence, 24 h; Potency, µM (titrated, usually from 92.2 µM), for the others: at the top dose activity change, positive = activation, actives largely listed as activators; further: potency means the concentration at half of the fitted maximal effect; % of control where 0% means no effect; nearly all actives have a fitted effect of over 45% in size
#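 p53-null H1299 cells stably carrying temperature-sensitive p53-A138V and a BP100-luciferase reporter were pinned with compounds (4-point, 1:5 series) and held 24 hrs at 37 deg C. Luminescence was read 10 min after detection reagent.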
# ASM inhibitor = Inhibitors of Secretory Acid Sphingomyelinase (S-ASM): qHTS; Sphingomyelin phosphodiesterase (Homo sapiens), P17405; placental ASM, HMU-PC fluorogenic substrate, 60 min; Potency, µM (doses to about 57.5 µM), without a hit: at the top dose activity change, negative = inhibition, usual class: inhibitors; hit rate 0.006% among 340,000; AID 504937, 2011; further: potency means the concentration at half of the fitted maximal effect
# Target sequence (P17405 47-631 limits assumed): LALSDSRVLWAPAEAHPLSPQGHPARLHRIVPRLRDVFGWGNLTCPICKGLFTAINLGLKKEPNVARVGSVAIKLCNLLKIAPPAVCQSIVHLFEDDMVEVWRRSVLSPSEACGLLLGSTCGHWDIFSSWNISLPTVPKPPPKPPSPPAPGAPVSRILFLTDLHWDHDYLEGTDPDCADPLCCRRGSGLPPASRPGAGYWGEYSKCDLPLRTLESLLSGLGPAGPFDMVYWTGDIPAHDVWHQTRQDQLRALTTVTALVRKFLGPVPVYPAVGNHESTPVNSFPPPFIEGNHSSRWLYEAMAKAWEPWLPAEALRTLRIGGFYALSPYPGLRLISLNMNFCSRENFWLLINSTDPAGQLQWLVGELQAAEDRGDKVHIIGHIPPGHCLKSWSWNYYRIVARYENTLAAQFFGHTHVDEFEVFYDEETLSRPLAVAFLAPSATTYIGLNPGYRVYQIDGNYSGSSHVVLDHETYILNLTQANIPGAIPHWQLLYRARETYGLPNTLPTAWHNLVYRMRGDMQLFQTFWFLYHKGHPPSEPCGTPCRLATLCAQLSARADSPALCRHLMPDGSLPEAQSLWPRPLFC
#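 Fluorogenic HMU-PC substrate (9 uM final) is turned over by placental ASM in 60 min at 37 C after a 10 min compound preincubation. Reaction ended by alkaline stop (pH 10), with fluorescence read at 386/447 nm.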
# * marks the source's active call; other numbers are inactive results; i = inactive; ? = inconclusive; . = no result given. Rows were chosen to be rich in hits. Some 1.4% of all compounds tested hit in one or more screens of this group. Unless noted, the call rests on the fitted dose curve; in most records, active means well fitted curve in the direction sought with a large enough effect; inconclusive means small, poorly fitted or top-dose-only effect, or another doubt; inactive means no such curve, though single readings can be large; an effect the other way counts as inactive or inconclusive.
SMILES,hERG WT inh,KCNH2 3.1 block,MmCpn inh,uPA generation,p53 reactivator,ASM inhibitor
CCOc1cc(/C=N/NC(=O)c2cccnc2)ccc1O,-5,14,0%,1%,0%,-1%
OCC1(CCCc2ccccc2)CCN(Cc2ccc(F)cc2)CC1,5,-10,-4%,4%,0%,-1%
CSc1nsc(SC)c1NC(=O)Nc1ccccc1C,-4,-84*,-4%,-3%,-2%,2%
Cc1ccc(S(=O)(=O)NN=C2CCc3ccccc32)cc1,2,0,.,.,.,.
COC(=O)c1ccc(-n2c(C)cc(C(=O)CSc3ccc(NC(C)=O)cc3)c2C)cc1,2,-120*,-2%,7%,3%,-21%
COc1ccccc1C(=O)N1CCc2ccccc21,-10,-73*,0%,.,-5%,4%
COc1ccc(/C=N/N2CCN(Cc3ccccc3)CC2)cc1,6,23,1%,4%,8%,0%
CCOc1ccccc1CN1CCN(Cc2[nH]c3ccccc3c2C)CC1CCO (stereo not given),-18,-74*,-2%,-6%,-4%,-2%
Cc1nn(C)c(Cl)c1CN1CCCC(CO)(Cc2ccccc2)C1 (stereo not given),0,-85*,4%,-7%,-1%,1%
Cc1ccc(-n2cc(CNCCCn3cccn3)c(-c3cccc(C)c3)n2)cc1,?,-81*,-6%,1%,5%,1%
CCOC(=O)N1CCC(=NNS(=O)(=O)c2cccc([N+](=O)[O-])c2)CC1,-1,-71*,-2%,.,2%,-3%
O=C(Cc1c(F)cccc1Cl)NNC(=S)Nc1ccc(S(=O)(=O)Nc2ncccn2)cc1,-11,-8,-2%,6%,?,0%
Cc1cccc(-c2sc(Nc3ccccc3)n[n+]2-c2ccc(F)cc2)c1,-13,-92*,-3%,-8%,10%,0%
CCC(C)c1ccc(NC(=O)Nc2cnccn2)cc1 (stereo not given),-281*,-12,1%,?,-3%,-1%
CCC(Sc1nc(-c2ccccc2)c(C#N)c(=O)[nH]1)C(=O)Nc1cc(C)on1 (stereo not given),0,-71*,-19%,-30%,5%,6%
CCOc1ccc(NC(=O)CN2CCN(CC(=O)Nc3ccc4c(c3)OCO4)CC2)cc1,-120*,-106*,3%,4%,-1%,0%
CCCCN1CC(=O)N2[C@H](c3ccc(Cl)cc3)[C@@H]3C(=O)N(CC)C(=O)[C@@H]3[C@]2(C)C1=O,0,-115*,2%,1%,13%,4%
COc1cc(/C=C/c2onc(C)c2[N+](=O)[O-])cc(OC)c1OC,-9,3,.,-3%,.,-2%
O=C(N/N=C/c1ccccc1)C1CCCN1C(=O)c1cc([N+](=O)[O-])cc([N+](=O)[O-])c1 (stereo not given),-11,20,0%,-1%,8%,1%
COc1ccc(NC(=O)c2cc3ccccc3o2)cc1OC,-6,2,-1%,-4%,.,43%
CCCCOCCCNS(=O)(=O)c1ccccc1,7,4,0%,-1%,-8%,4%
Cc1cc2c(s1)c1c(C)nn(Cc3ccccc3F)c(=O)c1n2C,.,.,-16%,.,.,.
CC1(c2nnc(-c3ccc(Cl)cc3)o2)CC(c2ccc(Cl)cc2)=NO1 (stereo not given),3,-162*,0%,16%,12%,-5%
COc1ccc(NC(=O)c2coc3ccccc23)cc1OC,-341*,-5,-1%,0%,12%,0%
OC(CN1C2=NCCCN2c2ccccc21)c1ccc(Cl)cc1 (stereo not given),0,-74*,-1%,?,1%,0%
SMILES,hERG WT inh,KCNH2 3.1 block,MmCpn inh,uPA generation,p53 reactivator,ASM inhibitor
CCC1CCCCN1CC(=O)c1c(C)[nH]c2cc(C)ccc12 (stereo not given),3,-7,2%,2%,-1%,23%
CCN1CCC(N2CCN(c3ccc(Cl)cc3)CC2)CC1,16,16,-6%,9%,.,0%
CSCC(C)N1CCC(CO)(CCc2ccccc2)CC1 (stereo not given),20,-7,2%,-4%,-3%,2%
CCN(CC)CCCNC(=O)c1[nH]c2ccccc2c1Sc1ccc(Cl)cc1,-127*,-111*,-9%,4%,-2%,-1%
O=C1/C(=C/c2ccc(O)cc2)COc2ccccc21,-4,-2,-8%,-2%,40µM*,-11%
COc1ccc(Nc2nc(NCc3ccco3)nc(N/N=C/c3ccccc3F)n2)cc1,-23,-97*,-1%,-9%,-4%,-7%
COc1ccc(-c2cc(C(=O)N3CCN(c4ncccn4)CC3)c3ccccc3n2)cc1OC,16,-142*,1%,-13%,-5%,58%
Cc1ccc(C(=O)N2CCN(CCNC(=O)C(=O)Nc3ccc(Cl)cc3)CC2)cc1,9,-87*,1%,1%,.,4%
C[C@H](CO)N1C[C@H](C)[C@H](CN(C)C(=O)c2cc(-c3ccccc3)on2)OCc2cnnn2CCCC1=O,0,1,.,.,.,.
COc1nnc(-c2ccc(C)cc2)c2ccccc12,-4,-90*,-3%,0%,8%,-2%
Cn1c2ccccc2c(=O)c2ccc(C#Cc3ccc(N)cc3)cc21,-3,-14,-6%,6.3µM*,.,133%
O=C(NCCO)c1ccc2c3n(nc2c1)-c1ccccc1CO3,-1,15,-3%,2.8µM*,?,19%
Cc1cc(NC(=O)CN(C)CC(=O)Nc2ccc(Cl)c(C(F)(F)F)c2)no1,-7,-2,-1%,?,-18%,-11%
COc1ccc(-c2cc(C(=O)Nc3ccc(S(=O)(=O)Nc4onc(C)c4C)cc3)c3ccccc3n2)cc1OC,42,-81*,-2%,0%,1%,9%
CCOC(=O)c1ccc(NC(=S)N(CCN2CCCCCC2)Cc2ccco2)cc1,15,-90*,4%,0%,-5%,0%
